Molecules are shown by their SMILES. Compounds without any hit were thinned out: in the full panel of roughly 83,000, 20% have a hit.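 Assay: single dose, 48 h. Readout: percent growth (0 = no net growth; negative = cell death). Active: <10.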 Unmarked numbers belong to inactive results. Active and inactive are the calls of the source.

Some test systems named below: HCT-15 colon; HT29 colon; SNB-75 CNS; SNB-19 CNS; U251 CNS; PC-3 prostate; SK-MEL-5 melanoma; UACC-62 melanoma; LOX IMVI melanoma; SK-MEL-28 melanoma; SK-MEL-2 melanoma; EKVX NSCLC; SN12C renal; UO-31 renal; TK-10 renal; ACHN renal; CAKI-1 renal; CCRF-CEM leukemia; MOLT-4 leukemia; A498 renal.
Assay in all cases: NCI-60 one-dose screen, 48 h (100 = growth as untreated, 0 = no growth, -100 = all killed)
Common to all, as to details: 10 µM unless noted

Turning to `CCOC(=O)Oc1c(OC)cc(C(=O)O[C@@H]2C[C@@H]3CN4CCc5c([nH]c6cc(OC)ccc56)[C@H]4C[C@@H]3[C@H](C(=O)OC)[C@H]2OC)cc1OC`, the growth with HCT-15 colon was 44.1%; with HT29 colon, 36.7%; in the test with SNB-75 CNS, 91.1%; in the test on SNB-19 CNS, 75.5%; in the test on U251 CNS, 49.4%; in the test on PC-3 prostate, 35%. In addition, the growth with SK-MEL-5 melanoma is 86.1%; in the test on UACC-62 melanoma, 87.8%; in the test on LOX IMVI melanoma it was 14.4%; in the test with SK-MEL-28 melanoma it was 83.2%; in the test on SK-MEL-2 melanoma, 105%; in the test with EKVX NSCLC, 64.6%. Also, the growth in the test with SN12C renal was 60%; in the test on UO-31 renal, 80.2%; with TK-10 renal, 99.7%; in the test on ACHN renal, 66.5%; in the test with CAKI-1 renal, 65.5%; in the test on CCRF-CEM leukemia it was -10.8% (active). Also, the growth in the test on MOLT-4 leukemia was 7.97% (active).

In the case of `C#CC(=O)Nc1cccc(Nc2nc3c(c(NCc4ccccc4)n2)CCCC3)c1`, the growth in the test with HCT-15 colon is -64.8% (active); in the test with HT29 colon, -29.1% (active); in the test with SNB-75 CNS, -29.3% (active); in the test with SNB-19 CNS it was -79.4% (active); in the test on U251 CNS it was -86.8% (active); in the test on PC-3 prostate, -66.2% (active). For the same compound, the growth with SK-MEL-5 melanoma is -89.2% (active); in the test with UACC-62 melanoma it was -77.9% (active); with LOX IMVI melanoma, -87.2% (active); in the test with SK-MEL-28 melanoma, -84.6% (active); in the test on SK-MEL-2 melanoma, -69.1% (active); with EKVX NSCLC it was -62.3% (active). Moreover, the growth in the test on SN12C renal was -30.7% (active); with UO-31 renal, -91.6% (active); with TK-10 renal, -97.2% (active); in the test with ACHN renal, -93.5% (active); in the test on CAKI-1 renal, -85.4% (active); in the test on CCRF-CEM leukemia it was -8.54% (active). The growth with MOLT-4 leukemia was -24.9% (active).

As for `C=C1C(=O)O[C@H]2[C@H]1CC/C(COC(=O)/C=C/c1c[nH]c3ccccc13)=C\CC[C@@]1(C)O[C@@H]21`, the growth was -64.6% (active) with HCT-15 colon; -83.6% (active) with HT29 colon; -53.7% (active) in the test on SNB-75 CNS; -68.8% (active) in the test with SNB-19 CNS; -98.1% (active) in the test on U251 CNS; -73.4% (active) in the test on PC-3 prostate. The growth in the test with SK-MEL-5 melanoma is -98.4% (active); in the test with UACC-62 melanoma it was -71.9% (active); in the test on LOX IMVI melanoma, -97.3% (active); in the test with SK-MEL-28 melanoma, -54% (active); in the test with SK-MEL-2 melanoma it was -83.7% (active); in the test with EKVX NSCLC, -41.4% (active). The growth was -54% (active) in the test on SN12C renal; -100% (active) with UO-31 renal; -99.2% (active) in the test with TK-10 renal; -100% (active) in the test on ACHN renal; -98.8% (active) in the test on A498 renal; 2.46% (active) with CCRF-CEM leukemia.

As to `C=C(C)[C@@H]1CC[C@]2(CO)CC[C@]3(C)[C@H](CC[C@@H]4[C@@]5(C)CCCNC(C)(C)[C@@H]5CC[C@]43C)[C@@H]12`, the growth with HCT-15 colon is 3.28% (active); with HT29 colon it was 2.58% (active); in the test with SNB-75 CNS, 77.1%; in the test with SNB-19 CNS, 49.6%; in the test on U251 CNS, 7.49% (active); in the test with PC-3 prostate it was 25.6%. The growth was -82.5% (active) in the test with SK-MEL-5 melanoma; 43.2% in the test on UACC-62 melanoma; -57.7% (active) in the test on LOX IMVI melanoma; -65.4% (active) with SK-MEL-28 melanoma; 78.8% with SK-MEL-2 melanoma; 63.3% with EKVX NSCLC. Further, the growth was 45.9% in the test on SN12C renal; 53.8% with UO-31 renal; 80.8% in the test with TK-10 renal; 50.2% in the test with ACHN renal; 38.4% with CAKI-1 renal; 12.4% in the test with CCRF-CEM leukemia. The growth in the test with MOLT-4 leukemia is 4.4% (active).

For the compound `CC1NC(=S)NC(=O)/C1=C/c1cc(=O)oc2c1ccc1ccccc12` (centres undefined), the growth in the test on HCT-15 colon was 103%; in the test on HT29 colon, 87.7%; in the test with SNB-75 CNS it was 73.3%; with SNB-19 CNS, 103%; in the test with U251 CNS, 94.9%; in the test on PC-3 prostate, 72.8%. Moreover, the growth with SK-MEL-5 melanoma is 97.1%; with UACC-62 melanoma, 99.1%; in the test with LOX IMVI melanoma, 89.2%; with SK-MEL-28 melanoma, 115%; with SK-MEL-2 melanoma it was 91%; in the test with EKVX NSCLC, 88.7%. The growth with SN12C renal was 95.6%; with UO-31 renal, 73.6%; in the test on TK-10 renal, 123%; with ACHN renal, 95.6%; with A498 renal, 101%; in the test with CCRF-CEM leukemia, 81%. In addition, the growth in the test with MOLT-4 leukemia was 88.6%.

For the compound `CC(C)(C)OC(=O)N1CCN(c2ccc(N)cc2)C(=O)C1`, the growth was 100% in the test on HCT-15 colon; 117% with HT29 colon; 87% with SNB-75 CNS; 99.9% with SNB-19 CNS; 107% with U251 CNS; 109% with PC-3 prostate. Further, the growth with SK-MEL-5 melanoma is 99.2%; in the test with UACC-62 melanoma, 98.1%; in the test on LOX IMVI melanoma, 99.1%; with SK-MEL-28 melanoma, 104%; in the test with SK-MEL-2 melanoma, 111%; in the test on EKVX NSCLC it was 98.6%. Besides, the growth was 96.2% with SN12C renal; 87.4% in the test on UO-31 renal; 126% in the test on TK-10 renal; 103% in the test on ACHN renal; 98.3% in the test on CAKI-1 renal; 107% in the test with CCRF-CEM leukemia. Besides, the growth in the test on MOLT-4 leukemia is 101%.

Regarding `CC(=O)[C@@H]1CC[C@]2(C(=O)n3ccnc3)CC[C@]3(C)[C@H](CC[C@@H]4[C@@]5(C)Cc6c([nH]c7ccccc67)C(C)(C)[C@@H]5CC[C@]43C)[C@@H]12`, the growth is 87.7% with HCT-15 colon; 81.2% in the test on HT29 colon; 101% in the test on SNB-75 CNS; 88.4% in the test on SNB-19 CNS; 87.7% in the test on U251 CNS; 63.7% with PC-3 prostate. The growth in the test on SK-MEL-5 melanoma is 94.3%; in the test with UACC-62 melanoma, 94.1%; with LOX IMVI melanoma it was 87.2%; in the test with SK-MEL-28 melanoma it was 96%; with SK-MEL-2 melanoma it was 91.2%; in the test with EKVX NSCLC, 75.2%. Further, the growth in the test with SN12C renal was 94.2%; in the test on UO-31 renal, 63.6%; in the test on TK-10 renal, 102%; in the test on ACHN renal it was 83.5%; in the test on A498 renal, 99%; in the test on CCRF-CEM leukemia it was 99.5%. For the same compound, the growth with MOLT-4 leukemia was 74.1%.

Take `Nc1cc(N)c2cccnc2c1O`: the growth is 83.7% in the test on HCT-15 colon; 87.4% with HT29 colon; 104% in the test with SNB-75 CNS; 64.2% in the test with SNB-19 CNS; 68.3% in the test on U251 CNS; 80.7% with PC-3 prostate. Also, the growth in the test on SK-MEL-5 melanoma was 62.9%; in the test on UACC-62 melanoma, 43%; in the test on LOX IMVI melanoma, 42.3%; with SK-MEL-28 melanoma, 73.6%; with SK-MEL-2 melanoma, 98.2%; in the test with EKVX NSCLC it was 83.2%. Moreover, the growth in the test with SN12C renal was 55.5%; in the test with UO-31 renal, 56.5%; in the test with TK-10 renal it was 86%; with ACHN renal, 54.3%; in the test with CAKI-1 renal, 35.3%; in the test with CCRF-CEM leukemia, 2.91% (active). Besides, the growth in the test on MOLT-4 leukemia is 5.9% (active).

Consider `O=C(/C=C/c1ccc[nH]1)c1ccc(-n2ccc(C(F)(F)F)n2)cc1`, for which the growth was 86.6% in the test with HCT-15 colon; 97.3% in the test on HT29 colon; 51.6% in the test on SNB-75 CNS; 75.5% in the test on SNB-19 CNS; 20% in the test on U251 CNS; 8.84% (active) with PC-3 prostate. The growth in the test with SK-MEL-5 melanoma was 99.9%; with UACC-62 melanoma it was 90.3%; in the test with LOX IMVI melanoma, 97.1%; in the test with SK-MEL-28 melanoma it was 103%; in the test on SK-MEL-2 melanoma, 95%; in the test on EKVX NSCLC, 79.1%. For the same compound, the growth with SN12C renal is 60.1%; in the test on UO-31 renal, -77.1% (active); with TK-10 renal, 103%; in the test with ACHN renal it was 99.5%; in the test on CAKI-1 renal it was 93.4%; in the test on CCRF-CEM leukemia, 25.7%. In addition, in the test on MOLT-4 leukemia, the growth is 72.5%.

In the case of `CN(C)C(=O)c1cc2cnc(Nc3ccc(-c4csc5c(=O)cc(N6CCOCC6)oc45)cc3)nc2n1C1CCCC1`, the growth with HCT-15 colon was -11.4% (active); in the test on HT29 colon it was -48.6% (active); with SNB-75 CNS, -65% (active); in the test with SNB-19 CNS, 1.45% (active); in the test on U251 CNS, -7.84% (active); with PC-3 prostate, -42% (active). The growth in the test on SK-MEL-5 melanoma was -98% (active); in the test with UACC-62 melanoma, -69.6% (active); with LOX IMVI melanoma it was -39.3% (active); in the test on SK-MEL-28 melanoma it was -55.9% (active); in the test with SK-MEL-2 melanoma, -58.6% (active); in the test on EKVX NSCLC, -19.5% (active). The growth with SN12C renal is 4.35% (active); in the test on UO-31 renal, -5.39% (active); in the test with TK-10 renal, -10% (active); with ACHN renal it was 1.06% (active); with CAKI-1 renal, -50.8% (active); with CCRF-CEM leukemia, -14.4% (active). The growth in the test on MOLT-4 leukemia is -32% (active).

(Values after PubChem BioAssay (NCI).)
